Screening results from PubChem.
IL1B secr inh = inhibitors of inflammasome signaling (IL-1 beta secretion). THP-1 LPS/ATP IL-1B secretion, AlphaLISA, 16 h; stronger effect = lower value. activity change, % at 57.5 µM. actives 4.7% (n = 360,000); in the data active means activity change below about -50%; inconclusive means mostly about -30% to -49%
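THP-1 cells pretreated 1 hr with compounds (up to 57.5 uM final), then stimulated with LPS (250 ng/mL final) plus ATP (1.25 mM final); secreted IL-1B measured by AlphaLISA after 16 hr, decreased signal indicating inhibition.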
DT40 TDP1 no CPT = qHTS for Inhibitors of human tyrosyl-DNA phosphodiesterase 1 (TDP1): qHTS in cells in absence of CPT; Potency, µM (series often up to 46.2 µM), actives largely listed as inhibitors; AID 686978, 2013; DT40 Tdp1-/- hTDP1 cells, no CPT, ATP luminescence, 48 h; actives 15% (n = 420,000); further: nearly all actives have a fitted effect of over 55% in size
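Growth of hTDP1-complemented DT40 Tdp1-knockout cells is measured by ATP luminescence after at least 48 hr compound exposure at 37 °C, with DMSO substituting for the 20 nM CPT used in the parallel screen.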
HT1080-NT tox = kills 2HG-producing HT-1080-NT fibrosarcoma cells; HT-1080-NT fibrosarcoma viability, CellTiter-Glo ATP luminescence, 48 h; Potency, µM (highest dose often 46.1 µM), usual class: cytotoxic; AID 686970; actives 1.6% (n = 360,000);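 further: NT is the 2HG producing partner of a matched IDH1 knockdown line; nearly all actives have a fitted effect of over 55% in size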
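HT-1080-NT fibrosarcoma cells (2HG-overproducing), 750 cells/well in RPMI with 5% FBS, dosed after 2 h and incubated 48 h at 37C. CellTiter-Glo luminescence normalized to DMSO and no-cell wells; concentration-response curves fitted and classed.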
TDP1 cell CPT = growth inhibition of DT40 Tdp1-/-;hTDP1 cells with camptothecin (screen for TDP1 inhibitors); chicken DT40 Tdp1-/-;hTDP1 cells + 20 nM CPT, ATP luminescence, 48 h; Potency, µM (doses to about 46.2 µM), most hits filed as inhibitors; actives 12% (n = 420,000); AID 686979; further: nearly all actives have a fitted effect of over 55% in size
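Chicken DT40 Tdp1-/- cells complemented with human TDP1, 400 cells/well, exposed to compounds plus 20 nM camptothecin for at least 48 h at 37 C; viability read as ATP content by CellTiter-Glo luminescence.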
HT1080 IDH1KD tx = kills HT-1080 cells with IDH1 knockdown; Potency, µM (top dose mostly 46.1 µM), actives largely listed as cytotoxic; HT-1080 IDH1 knockdown viability, ATP luminescence, 48 h; actives 2% (n = 360,000)
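% activity derives from luminescence (CellTiter-Glo), normalised to DMSO and no-cell wells. HT-1080-IDH1KD cells, 750/well, had 48 h compound exposure at 37 °C.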
Hits are given with their value; . = inactive; ? = inconclusive; / = not tested or not shown. Shown are actives, neighbours in structure and some others; about 19% of the full set was active somewhere. Unless noted, the call rests on the fitted dose curve; in most records, active means well fitted curve in the direction sought with a large enough effect; inconclusive means small, poorly fitted or top-dose-only effect, or another doubt; inactive means no such curve, though single readings can be large; an effect the other way counts as inactive or inconclusive.

SMILES	IL1B secr inh	DT40 TDP1 no CPT	HT1080-NT tox	TDP1 cell CPT	HT1080 IDH1KD tx
COc1ccc(Br)c(C(=O)Nc2cc3c(cc2N2CCOCC2)n(C)c(=O)n3C)c1	/	?	/	23µM	/
Cc1ccc(-c2nc(CCNC(=O)c3ccco3)cs2)cc1	.	?	.	.	.
Cc1cccc(S(=O)(=O)Nc2nc3ccccc3nc2NCC2CCCO2)c1 (stereo not given)	.	.	.	.	.
Cc1ccc(-c2cc3c(N4CCN(c5cc(C)ccc5C)CC4)nccn3n2)cc1	/	21µM	/	23µM	/
CSCCC(NC(=O)c1ccco1)C(=O)NCC1CCCO1 (stereo not given)	.	3.26µM	.	.	.
O=C(Cn1c(C(=O)N2CCc3ccccc3C2)cc2sccc21)c1ccccc1	?	?	?	29.1µM	.
CCOC(=O)N1CCN(S(=O)(=O)c2c(C)nc3sccn3c2=O)CC1	.	.	.	.	.
Cn1c2c(c(=O)n(C)c1=O)C1(C(=O)Nc3ccccc31)C(C#N)=C(N)O2 (stereo not given)	.	?	.	15µM	.
COc1cc(-c2[nH]ncc2CN2CCN(c3cccc(C)n3)CC2)cc(OC)c1OC	.	?	.	?	.
COc1cc(C2C(C#N)=C(N)N(c3cccnc3)C3=C2C(=O)CCC3)ccc1O (stereo not given)	-59	.	.	.	.
COc1ccc(C(=O)/C=C/c2cc(OC)c(O)c(OC)c2)c(F)c1	-100.0	16.4µM	?	?	?
N#CCC(=O)Nc1ccc(C(=O)OCC(=O)N2CCN(C(=O)c3ccco3)CC2)cc1	.	.	.	.	.
Cc1ccc(C(C)C)c(OCCn2ccnc2C)c1	.	23.1µM	.	16.4µM	.
CCCCCn1c(=O)[nH]c2cc(C(=O)N3CCN(C(=O)OCC)CC3)ccc2c1=O	.	?	.	?	.
COc1cc2sc3cc(NCc4ccc5c(c4)OCO5)ccc3c(=O)c2cc1OC	.	16µM	.	?	.
CN1CCN(CCCN2c3ccccc3Sc3ccc(S(=O)(=O)N(C)C)cc32)CC1	-106	23µM	18µM	16µM	12µM
COc1ccc(S(=O)(=O)N(C)c2ccc(C(=O)NC3CC3)cc2)cc1	.	.	.	.	.
CCOc1ccccc1C1CC(c2ccc(F)cc2)Nc2nc(N)nn21 (stereo not given)	.	?	.	1.2µM	.
COc1ccc(C(=O)N2CCN(c3ccccn3)CC2)cc1	.	.	.	.	.
CN(Cc1ccc(F)cc1)S(=O)(=O)c1nnc(NC(=O)c2ccc(F)cc2)s1	/	15µM	/	?	/
COc1cccc(C(=O)Nc2sc3c(c2C(=O)O)CCCC3)c1	.	?	?	.	.
CC1=NN(CCc2ccccn2)C(=O)CC1	.	.	.	.	.
COc1ccc(-c2cc(C(C)=O)c(C)n2CCC(=O)Nc2ccc(C)c(Cl)c2)cc1	/	18µM	/	15µM	/
CC(=O)Nc1nc(C)c(-c2csc(Nc3cccc(C(C)=O)c3)n2)s1	-78.5	5.17µM	?	3.26µM	.
Cc1cccc(-c2cc(N3CCCN(C)CC3)n3nccc3n2)c1	.	?	.	?	.
Cn1c(C(=O)Nc2cccc(Cl)c2)cc2c(=O)n(C)c3ccccc3c21	/	14.6µM	/	.	/
O=c1c(-c2cccc(F)c2)nc2cncnc2n1-c1ccccc1	/	.	/	.	/
CCOC(=O)C1=C(O)/C(=C/c2ccc(CNC(=O)C(=O)Nc3ccc(C)cc3)o2)N=C1C	.	6.5µM	.	?	.
